PubChem BioAssay AID463173 (ICCB-Longwood Screening Facility, Harvard Medical School, 2010)
About 4,300 (8.3%) of roughly 52,000 compounds were called active. This is one part of a sample in which actives are shown more often than they occur. A number with no mark means an inactive call. Rule as the data show it: active = survival mostly below about 52% (no sharp cut-off); inactive = mostly above about 56%.

tested on: DeltatarO mutant; experiment: S. aureus survival, RN4220 and DeltatarO strains – OD600, teichoic acid synthesis inhibitors, primary screen (AID 463173); details: S. aureus RN4220 wild type/DeltatarO growth, OD600, 18 h, stronger effect = lower value, screened at 18.75 µg/mL (by protocol)

Row | Structure (SMILES) | survival
1 | CCNC(=S)N1CCC(NC(=O)c2ccccc2)CC1 | 110%
2 | CC(C)CCNC(=O)C(=O)Nc1c2c(nn1-c1ccccc1)CS(=O)(=O)C2 | 77%
3 | COC(=O)c1cnc(N2CCN(c3ccc(F)cc3)CC2)c2ccccc12 | 80%
4 | CCSc1ncc(Cl)c(C(=O)Nc2sc(C(C)=O)c(C)c2C(=O)OC)n1 | 72%
5 | CCCNC(=O)c1c(O)c2ccccc2n(C)c1=O | 93%
6 | COc1cccc(NC(=O)C2CCCN(c3nnc(-n4c(C)ccc4C)s3)C2)c1 (stereo not drawn) | 79%
7 | CN(CC(=O)Nc1cccc(C(F)(F)F)c1)S(=O)(=O)c1ccc2[nH]c3c(c2c1)CCCC3 | 94%
8 | O=C(NCCc1nc2ccccc2n1Cc1ccc(F)cc1)c1ccco1 | 47%
9 | Cc1c(Cl)cccc1-n1c(SCC(=O)NCc2ccccc2)nc2n[nH]c(C)c2c1=N | 126%
10 | COc1cc(NS(=O)(=O)c2cnc(N)nc2)cc(OC)c1 | 76%
11 | CC(=O)N1CCc2c(sc3c2c(=O)n(-c2cccc(Cl)c2C)c(=O)n3Cc2ccccc2C)C1 | 61%
12 | Cc1cc(OCCn2c(CCNC(=O)C3CCCCC3)nc3ccccc32)ccc1Cl | 87%
13 | CCOc1ccc(NC(=O)C2CCC(N3C(=O)C4CC=CCC4C3=O)CC2)cc1 (stereo not drawn) | 77%
14 | CC(=O)N1CCc2cc(Br)cc(S(=O)(=O)NCCc3cccc(C)c3)c21 | 75%
15 | Cc1ccccc1NC(=O)c1ccccc1NC(=O)c1ccccc1Cl | 72%
16 | O=c1oc2cc(Br)ccc2n1CO | 105%
17 | COc1ccc(-c2csc3ncnc(Nc4cccc(F)c4)c23)cc1 | 0% (active)
18 | Cc1ccc2oc3c(c(=O)c2c1)C(c1ccc(OCC(N)=O)cc1)N(Cc1ccc2c(c1)OCO2)C3=O (stereo not drawn) | 93%
19 | O=C(Nc1ccc(Cl)cc1Cl)c1cc(S(=O)(=O)N2CCCCCC2)ccc1F | 76%
20 | CCOc1ccccc1C(=O)N(C)c1ccccc1 | 92%

Row | Structure (SMILES) | survival
21 | COCCCNc1nc2c(-c3ccccc3)nnn2c2ccccc12 | 78%
22 | Nc1nonc1-c1nc2ccccc2n1CC(=O)Nc1ccccc1C(=O)O | 45% (active)
23 | CCOc1ccc(CNC(=O)CCC(=O)N2CC(C)Sc3ccccc32)cc1 (stereo not drawn) | 56%
24 | COc1cccc(NC(=O)CN2C(=O)c3cccnc3Oc3ccc(Cl)cc32)c1 | 80%
25 | CC1CCN(c2nc3ccc(C(=O)NC(C)C)cc3s2)CC1 | 74%
26 | Cc1ccc(C(=O)N2CCC(C)CC2)cc1NC(=O)c1nsc2ccccc12 | 96%
27 | Cc1cccc(CCNC(=O)CCc2c(C)nc3c(c(C)nn3-c3ccccc3)c2C)c1 | 48% (active)
28 | COc1ccc(C2C=C(c3ccccc3)Nc3nc(NC(=O)/C=C/c4ccc(Cl)cc4)nn32)cc1 (stereo not drawn) | 53%
29 | CC1(C(=O)C[n+]2cccc(C(N)=O)c2)CCC(=O)O1 (stereo not drawn) | 92%
30 | COc1ccc(-c2cc(C(=O)NCCc3ccccc3)c3c(-c4ccccc4)[nH]nc3n2)cc1 | 87%
31 | N#Cc1c(C(F)(F)F)cc(=O)n2c1[nH]c1ccccc12 | 37% (active)
32 | Cc1ccc(C)c(N2CCN(Cc3csc(C)c3)CC2)c1 | 119%
33 | Cc1ccc(C)c(N2CCN(c3nc4ccc(Cl)cc4n4cnnc34)CC2)c1 | 89%
34 | CCn1c(NCc2ccc(OC)c(OC)c2)nc2ccccc21 | 116%
35 | NC(=O)c1cc(S(=O)(=O)NCC2CCC(C(=O)Nc3cccc(Cl)c3)CC2)cs1 (stereo not drawn) | 76%
36 | CCc1ccc(C2C(C(=O)Nc3ccccc3)=C(C)Nc3c(C(=O)Nc4ccc(C)cc4)cnn32)cc1 (stereo not drawn) | 17% (active)
37 | COc1ccc(-c2noc(-c3nnn(-c4cc(C)ccc4C)c3N)n2)cc1 | 81%
38 | O=C(Nc1ccc(Cl)c(C(F)(F)F)c1)C(Cc1ccccc1)NS(=O)(=O)c1ccc(Br)s1 (stereo not drawn) | 82%
39 | Cc1cccc(-c2noc(CN(C(=O)COc3ccc(Br)cc3C)C(C)C)n2)c1 | 45% (active)
40 | CCC1CCCCN1CCCNC(=O)c1cc2c(Cl)nc3ccccc3c2s1 (stereo not drawn) | 101%

Row | Structure (SMILES) | survival
41 | CCCCCSc1nnc2c(n1)OC(CC)Nc1ccc(Br)cc1-2 (stereo not drawn) | 63%
42 | CCOc1ccc(N2CC(c3nc4ccccc4n3Cc3ccccc3F)CC2=O)cc1 (stereo not drawn) | 103%
43 | O=C1CC(c2ccccc2)Cc2[nH]c(=O)c(-c3nc(-c4ccc(Cl)cc4)cs3)cc21 (stereo not drawn) | 72%
44 | Cc1ccc(C)c(S(=O)(=O)c2cnc(SCC(=O)Nc3ccc(F)cc3F)[nH]c2=O)c1 | 43% (active)
45 | Cc1ccc(C)c(N2CCN(c3nc4ccccc4n4nnnc34)CC2)c1 | 92%
46 | Cc1nn2c(=O)cc(COc3ccc(/C=C(\C#N)C(=O)Nc4ccc(F)cc4)cc3)nc2s1 | 58%
47 | CN1CCN(C(=O)C(=O)Nc2c3c(nn2-c2ccc(Cl)cc2)CSC3)CC1 | 72%
48 | O=C(O)CCOc1ccc2c(c1)OCCO2 | 82%
49 | CCC(NC(=O)Nc1cc(OC)ccc1OC)c1c(-n2cccc2)sc2c1CCN(CC)C2 (stereo not drawn) | 88%
50 | CCOc1ccc2nc(N3CCCC(C(=O)NCCc4ccc(Cl)cc4)C3)sc2c1 (stereo not drawn) | 48% (active)
51 | Fc1ccc2ncc3c(-c4ccccc4)n[nH]c3c2c1 | 83%
52 | Cc1ccc(OCC(=O)Nc2ccc3nc(SCc4ccccc4)sc3c2)cc1 | 81%
53 | Cc1ccc(CCNC(=O)c2cc3sccc3n2Cc2ccc(F)cc2)cc1 | 87%
54 | Cc1sc2ncn(CC(=O)N(C)c3ccc(Br)cc3)c(=O)c2c1S(=O)(=O)N1CCC(C)CC1 | 70%
55 | CN1C(=O)c2cccc3c(S(=O)(=O)Nc4cccc(C(=O)O)c4)ccc1c23 | 74%
56 | COc1ccc(CCNC(=O)CCCn2c(=O)c3cccn3c3ccc(F)cc32)cc1OC | 43% (active)
57 | Brc1ccc2nc(SCCOc3ccccc3)[nH]c2c1 | -1% (active)
58 | COC(=O)c1cc(OC)c(OC)c(OC)c1NC(=O)c1cc(=O)n(C)c(=O)n1C | 78%
